CYP2C19 act – increases human CYP2C19 enzyme activity; AID 1025; 96,000 tested, under 10 active; activation factor at 5 µM; recombinant CYP2C19, luciferin-H EGE luminescence; stronger effect = higher value; 0 = fully inhibited enzyme, 1 = untreated enzyme; P33261;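 active = activation factor of at least 2 at 5 µM in the primary screen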
CYP2C9 activ – CYP2C9 (human) activation. 1.4% of 96,000 active. recombinant CYP2C9, luciferin-H conversion, luminescence; stronger effect = higher value; factor 1 = untreated enzyme, 0 = blocked. AID 1024. P11712. activation factor at 5 µM;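 active = activation factor of 2 or more for CYP2C9 at a 5 µM dose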
PLK1 PBD inh – inhibitors of human Plk1 polo box domain binding | Plk1 PBD phosphopeptide binding, fluorescence polarization | inhibition, %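 (tested at about 20 µM)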 | P53350 | 0.13% of 97,000 active; in the data active = inhibition above about 34%, passing the limit was not always enough
Target sequence (P53350 whole entry, looked up, the tested form may be a part): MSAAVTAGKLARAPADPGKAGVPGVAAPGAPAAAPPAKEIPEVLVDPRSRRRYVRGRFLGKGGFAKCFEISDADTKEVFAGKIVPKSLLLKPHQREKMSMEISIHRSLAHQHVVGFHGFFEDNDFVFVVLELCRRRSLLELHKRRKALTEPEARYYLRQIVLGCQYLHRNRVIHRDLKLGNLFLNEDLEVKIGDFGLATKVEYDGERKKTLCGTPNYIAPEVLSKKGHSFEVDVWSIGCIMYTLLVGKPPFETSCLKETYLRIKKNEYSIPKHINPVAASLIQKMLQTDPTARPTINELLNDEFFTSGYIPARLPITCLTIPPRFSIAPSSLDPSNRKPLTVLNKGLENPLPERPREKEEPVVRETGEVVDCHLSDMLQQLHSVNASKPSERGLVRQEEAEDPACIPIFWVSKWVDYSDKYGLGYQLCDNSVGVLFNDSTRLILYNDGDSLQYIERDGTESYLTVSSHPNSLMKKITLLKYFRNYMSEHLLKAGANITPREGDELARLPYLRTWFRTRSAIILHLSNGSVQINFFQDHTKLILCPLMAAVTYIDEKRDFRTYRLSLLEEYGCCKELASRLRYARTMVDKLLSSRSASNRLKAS
CYP2C9 inhib – blocks human cytochrome P450 2C9; 20% of 96,000 active; inhibition, % at 5 µM; P11712; CYP2C9 Supersomes, luciferin-H conversion, luminescence; AID 777;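 active = blocking of liver enzyme CYP2C9 beyond about 50% at 5 µM, limit read from the data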
CYP2C19 inhib – blocks human cytochrome P450 2C19; P33261; CYP2C19 Supersomes, luciferin-H EGE luminescence, 30 min; inhibition, % at 5 µM; 21% of 96,000 active; AID 778;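 active = CYP2C19 inhibition above a set limit at 5 µM in the primary screen, cut at about 50% in these data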
PLK1 inh – inhibitors of human PLK1 kinase. P53350. recombinant PLK1 kinase, TR-FRET peptide phosphorylation. inhibition, % at 10 µM. 0.53% of 97,000 active. AID 619;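 active = inhibition of 50% or more in the single-concentration screen; inactive = inhibition below 50%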
A number is an active result; 0 = inactive; - = no result given. Hits are enriched below; roughly 28% of the tested compounds scored in any of these assays.

SMILES | CYP2C19 act | CYP2C9 activ | PLK1 PBD inh | CYP2C9 inhib | CYP2C19 inhib | PLK1 inh
CCOC(=O)C1=C(CSc2nc3ccccc3s2)NC(=O)NC1c1cccc([N+](=O)[O-])c1 (stereo not given) | 0 | 0 | 0 | 0 | 0 | 0
O=C(NCc1cccs1)C(Cc1ccccc1)n1cccc1 (stereo not given) | 0 | 0 | - | 57 | 64 | -
O=C(CSc1n[nH]c(-c2ccncc2)n1)c1ccccc1 | 0 | 0 | 0 | 96.4 | 89.8 | 0
O=C(Cc1ccccc1)Nc1ccc(-c2nnc(-c3ccco3)o2)cc1 | - | - | 0 | - | - | 0
O=C(c1cccc(Cl)c1)N(Cc1cccs1)C1CCS(=O)(=O)C1 (stereo not given) | 0 | 0 | 0 | 0 | 0 | 0
COc1ccccc1Nc1nc2c(s1)CCC2 | 0 | 0 | 0 | 0 | 0 | 0
CCOC(=O)NC(Nc1ccc(C)cn1)(C(F)(F)F)C(F)(F)F | 0 | 0 | 0 | 0 | 0 | 0
C=CCNC(=O)c1ccccc1NS(=O)(=O)c1ccccc1 | 0 | 2.3 | 0 | 0 | 67.8 | 0
COC(=O)C1=C(C)N(CCc2ccc(OC)c(OC)c2)C(=O)/C1=C\N(C)C | 0 | 0 | 0 | 0 | 0 | 0
Cc1ccc(C)c(S(=O)(=O)NC(CCC(N)=O)C(=O)O)c1 (stereo not given) | 0 | 0 | 0 | 0 | 0 | 0
COc1ccc(O)c(/C=c2/sc3nc4cc(C)c(C)cc4n3c2=O)c1 | 0 | 0 | - | 0 | 0 | -
COCCNC(=O)C(c1cccs1)N(C(=O)Cn1nnc2ccccc21)c1ccc(OC)cc1 (stereo not given) | - | - | 0 | - | - | 0
O=C(CSc1nnc(-c2cccnc2)o1)OC1CCCCC1 | 0 | 0 | 0 | 0 | 0 | 0
CCOC(=O)C1=C(C)OC(N)=C(C(=O)OCC)C1c1ccncc1 (stereo not given) | 0 | 0 | - | 99.4 | 93.4 | -
Cc1cccc(C)c1NC(=O)/C(=C/c1ccco1)c1ccccc1 | 0 | 0 | 0 | 70 | 0 | 0
CC1CCCC(NC(=O)Cc2ccc(Br)cc2)C1C (stereo not given) | - | - | 0 | - | - | 0
O=C(NCc1ccco1)c1ccc(=O)oc1 | 0 | 0 | 0 | 0 | 0 | 0
COc1ccc(-c2nnc(SCC(=O)Nc3cccc(Cl)c3)o2)cc1 | 0 | 0 | 0 | 0 | 0 | 0
COC(=O)c1ccc(CNC(=O)COc2ccccc2Br)o1 | 0 | 0 | 0 | 0 | 71 | 0
Cc1sc(NC(=O)CN(Cc2ccc(F)cc2)C(=O)C(C)C)c(C(N)=O)c1C | 0 | 0 | 0 | 0 | 51 | 0
Cc1c2cnn(CC(=O)O)c(=O)c2c(C)n1Cc1ccccc1 | 0 | 0 | 0 | 0 | 0 | 0
COc1ccc(C2C(C(=O)Nc3cccnc3)=C(C)Nc3nc(-c4cccs4)nn32)cc1OC (stereo not given) | 0 | 0 | 0 | 0 | 0 | 0
COc1ccccc1/C=C1\SC(=S)N(Nc2nc(C)cc(C)n2)C1=O | 0 | 0 | 0 | 0 | 0 | 0
CNC(=O)/C=C1\NC(C)(C)Cc2c1ccc1ccccc21 | 0 | 0 | 0 | 0 | 67 | 0
COC(=O)c1ccc(CSc2nc(C)nc3c2c(=O)n(C)c(=O)n3C)o1 | - | - | 0 | - | - | 0
SMILES | CYP2C19 act | CYP2C9 activ | PLK1 PBD inh | CYP2C9 inhib | CYP2C19 inhib | PLK1 inh
CCc1cc(=O)oc2cc(C)c3c(C)coc3c12 | 0 | 0 | 0 | 0 | 63 | 0
Oc1ccc(/C=N/n2c3ccccc3c3ccccc32)cc1 | 0 | 0 | 0 | 73 | 0 | 0
CCCCn1c(-c2cc(Cl)ccc2OC)n[nH]c1=S | 0 | 0 | 0 | 0 | 72 | 0
COc1ccc(NC(=O)CSc2c(C)nn(-c3nnc(C)c(=O)[nH]3)c2C)cc1 | 0 | 0 | 0 | 0 | 0 | 0
Cc1ccc(CN2CCS(=O)(=O)CC2)cc1 | 0 | 0 | 0 | 0 | 66 | 0
COCCN(CC(=O)NCc1ccc2c(c1)OCO2)C(=O)CCC(=O)Nc1nccs1 | - | - | 0 | - | - | 0
O=C(O)CSc1nc2ccccc2c(=O)[nH]1 | 0 | 0 | 0 | 0 | 0 | 0
O=C(NC1CCCCC1)c1cccc(COCC(F)(F)F)c1 | - | - | 0 | - | - | 0
CC(C)NC(=O)c1cccc(Cn2cc(Cl)cn2)c1 | 0 | 0 | 0 | 0 | 0 | 0
CCC(C)NS(=O)(=O)c1ccc(OCC(=O)NCc2ccco2)cc1 (stereo not given) | 0 | 0 | 0 | 0 | 0 | 0
Cc1ccsc1/C=N/N1CCN(c2ccccc2)CC1 | 0 | 2.1 | 0 | 0 | 0 | 0
O=C1CC(NCc2ccc3c(c2)OCO3)C(=O)N1Cc1ccc2c(c1)OCO2 (stereo not given) | 0 | 0 | 0 | 0 | 0 | 0
CCOC(=O)C1=C(CC)NC2=C(C(=O)CCC2)C1c1ccc(OC)c(OC)c1 (stereo not given) | 0 | 0 | 0 | 0 | 50.1 | 0
c1ccc(-c2noc(-c3ccncc3)n2)nc1 | 0 | 0 | 0 | 0 | 68 | 0
CC1CCCCC1NC(=O)C(Cc1ccccc1)NS(=O)(=O)c1cccs1 (stereo not given) | 0 | 0 | 0 | 73.4 | 83.6 | 0
O=C1c2ccccc2C(=O)N1CC1c2ccccc2CCN1C(=O)C1CCCCC1 (stereo not given) | 0 | 0 | 0 | 0 | 73 | 0
COc1ccccc1-n1c(SCC(=O)N2CCCCC2)nnc1-c1ccccc1O | 0 | 0 | 0 | 0 | 0 | 0
CCCC1CC(CSC(=N)N)OC1=O (stereo not given) | 0 | 0 | 0 | 0 | 0 | 0
Cc1ccc(C(=O)CSC2=C(C#N)C(c3ccco3)C3=C(CCCC3=O)N2)cc1 (stereo not given) | 0 | 0 | - | 92 | 88 | -
N#CCSc1nnc(COc2ccccc2)n1-c1ccccc1 | - | - | 0 | - | - | 0
Cc1ccc(C(=O)Nc2cccc(Oc3ccccc3)c2)o1 | 0 | 0 | 0 | 0 | 0 | 0
CCOC(=O)c1c(NC(=O)CSc2nnc(-c3ccco3)o2)sc(C)c1C | 0 | 0 | 0 | 0 | 0 | 0
CCCc1nc2ccccc2c2nc(N)nn12 | 0 | 0 | 0 | 0 | 0 | 0
CCn1c(SCc2cccc(C(F)(F)F)c2)nnc1-c1ccco1 | - | - | 0 | - | - | 0
COc1ccc(C(NC(=O)c2ccco2)c2ccc(OC)c(OC)c2)cc1 (stereo not given) | 0 | 0 | 0 | 0 | 0 | 0
SMILES | CYP2C19 act | CYP2C9 activ | PLK1 PBD inh | CYP2C9 inhib | CYP2C19 inhib | PLK1 inh
O=C(c1ccc2ccccc2c1)N1CCN(c2ccc([N+](=O)[O-])c(N3CCOCC3)c2)CC1 | 0 | 0 | 0 | 65 | 0 | 0
COc1ccc(-n2nnnc2SCC(=O)c2cccc(OC)c2)cc1 | 0 | 0 | 0 | 0 | 0 | 0
O=C(C1CCCN1S(=O)(=O)c1cccc2cccnc12)N1CCc2ccccc2C1 (stereo not given) | 0 | 0 | 0 | 0 | 0 | 0
CCOc1ccc(N2CSC3=C(C#N)C(c4ccco4)CC(=O)N3C2)cc1 (stereo not given) | 0 | 0 | 0 | 0 | 0 | 0
Cc1ccc(C(=O)Nc2nc(=O)n(C(=O)C3CC3)s2)cc1 | 0 | 0 | 0 | 79 | 0 | 0
CCOC(=O)c1c(C)oc2ccc(OCC(=O)C(C)(C)C)cc12 | 0 | 0 | 0 | 72 | 65 | 0
O=C(OCCN1CCCCC1)c1ccccc1Cl | 0 | 0 | 0 | 0 | 59.6 | 0
O=C(Nc1ccc2c(c1)OC1(CCCC1)O2)C1CC1 | 0 | 0 | - | 63.9 | 88.2 | -
CC1CCN(C2=NC(=O)/C(=C/c3cn(-c4ccccc4)nc3-c3cccc(S(=O)(=O)N(C)C)c3)S2)CC1 | 0 | 0 | 0 | 56 | 0 | 0
Cc1cccc(N(CC(=O)NCc2ccc3c(c2)OCO3)C(=O)CCC(=O)Nc2ccccn2)c1 | 0 | 0 | 0 | 0 | 61 | 0
